Rows were chosen to be rich in hits. Some 5.1% of all compounds tested hit in one or more screens of this group.
CRFBP-R2 agonist: agonists of CRF-BP/CRF-R2 complex, primary screen, cell-based, HEK293, calcium dye fluorescence, uHTS; 0.46% of 350,000 active; CRF-binding protein / CRF receptor 2 complex (human); activation, % at 13.2 µM; AID 588473, 2011; calcium dye fluorescence (FLIPR); percent of saturating CRF peptide response;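 active = activation of at least 50%, plus an integration ratio under a set limit after plate pattern correction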;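 note: plate controls were neutral control wells without compound for no effect and CRF at EC100 for full effect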
TMEM16A inh: TMEM16A chloride channel inhibitors, primary screen, cell-based, HTS. 1.2% of 310,000 active. normalized B-score (activity score, 25-100; higher = stronger inhibition) at 10 µM. HEK293 TMEM16A/YFP iodide influx fluorescence, ionomycin. AID 588511, 2011;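 active = ratio plate-corrected score three or more library SD toward inhibition, starting fluorescence score within five deviations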;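 note: score derived from kinetic fluorescence span divided by baseline fluorescence per well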
Target sequence (Q8BHY3 whole entry, looked up): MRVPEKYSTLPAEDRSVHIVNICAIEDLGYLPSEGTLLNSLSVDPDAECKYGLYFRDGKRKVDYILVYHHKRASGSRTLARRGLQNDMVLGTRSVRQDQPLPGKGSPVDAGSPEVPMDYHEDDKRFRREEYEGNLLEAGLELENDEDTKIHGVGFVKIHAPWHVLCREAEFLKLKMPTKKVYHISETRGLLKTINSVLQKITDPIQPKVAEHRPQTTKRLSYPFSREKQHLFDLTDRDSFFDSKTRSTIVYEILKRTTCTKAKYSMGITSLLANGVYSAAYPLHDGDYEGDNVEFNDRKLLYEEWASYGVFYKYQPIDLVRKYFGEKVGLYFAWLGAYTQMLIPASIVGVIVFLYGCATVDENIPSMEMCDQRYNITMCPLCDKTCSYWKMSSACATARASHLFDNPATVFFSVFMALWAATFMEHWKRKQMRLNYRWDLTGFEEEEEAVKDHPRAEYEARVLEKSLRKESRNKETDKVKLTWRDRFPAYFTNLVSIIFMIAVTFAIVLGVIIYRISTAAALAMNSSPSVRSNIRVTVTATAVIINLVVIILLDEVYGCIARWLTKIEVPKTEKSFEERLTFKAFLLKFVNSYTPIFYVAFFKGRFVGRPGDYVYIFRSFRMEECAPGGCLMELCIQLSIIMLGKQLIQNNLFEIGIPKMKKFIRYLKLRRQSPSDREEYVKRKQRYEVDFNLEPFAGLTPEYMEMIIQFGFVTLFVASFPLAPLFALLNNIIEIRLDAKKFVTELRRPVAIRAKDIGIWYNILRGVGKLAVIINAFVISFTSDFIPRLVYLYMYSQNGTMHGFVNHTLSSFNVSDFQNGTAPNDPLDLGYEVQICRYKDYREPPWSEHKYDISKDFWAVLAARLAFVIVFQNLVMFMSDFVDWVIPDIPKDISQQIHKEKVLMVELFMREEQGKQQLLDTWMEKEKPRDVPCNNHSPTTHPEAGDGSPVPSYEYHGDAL
TMEM16A act: TMEM16A chloride channel activators or potentiators, primary screen, cell-based, HTS; Anoctamin-1 (Mus musculus), Q8BHY3; HEK293 TMEM16A/YFP-H148Q/I152L, iodide quench fluorescence; hits give low values; B-score at 10 µM; 0.3% of 340,000 active;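 active = fluorescence-ratio B-score plate-corrected deviation score at least 3 library SD below zero, with starting fluorescence score within 5 deviations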;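 note: channel opened by trigger with iodide after compound preincubation; score built on the fluorescence ratio of max minus min over baseline; more negative score means more quench and so TMEM16A activation or potentiation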
MPTP inh: mitochondrial permeability transition pore inhibitors, primary screen, biochemical, isolated mouse mitochondria, absorbance; Ca2+ swelling absorbance, 30 min; inhibition, % at 10 µM; 1.4% of 360,000 active; AID 602449, 2012;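 active = inhibition of 50% or more, scaled per plate between neutral and stimulator controls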;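 note: 0% = DMSO wells given calcium and 100% = 1 mM EGTA wells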
GRIN3A LBD mod: binders of NR3A ligand-binding domain, primary screen, biophysical, differential scanning fluorimetry, uHTS; Glutamate receptor ionotropic, NMDA 3A (GRIN3A) ligand-binding domain; NR3A LBD differential scanning fluorimetry, Tm shift; 0% = protein alone, 100% = glycine-bound protein; Tm shift relative to glycine control, % at 25 µM; 2.5% of 340,000 active; AID 1259313, 2017;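 active = melting temperature shift of at least 10% of the positive control shift, at one fixed dose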
CRFBP-R2 block: antagonists of CRF-BP/CRF-R2 complex, primary screen, cell-based, HEK293, calcium dye fluorescence, uHTS; 0.59% of 350,000 active; inhibition, % at 11.8 µM; CRF-induced calcium fluorescence;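 active = inhibition of the ligand-induced calcium signal above about 50% at the single tested concentration, limit read from the data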
TMEM16A reconf: TMEM16A chloride channel inhibitors, confirmation, cell-based, re-confirmation | AID 652189, 2013 | shares compounds with TMEM16A inh | 39% of 2,300 active | HEK293 TMEM16A/YFP-H148Q, iodide quench fluorescence; ionomycin added to raise cell calcium | inhibition, % at 10 µM;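 active = mean duplicate percent inhibition, scaled so buffer wells are 0 and the reference blocker 100, over three buffer SD above buffer mean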
HEK293 Ca mobil: calcium mobilization in TMEM16A/YFP HEK293 cells, confirmation, counter-screen for TMEM16A inhibitor project | shares compounds with TMEM16A inh | Fluo4 calcium mobilization | calcium response (% of ionomycin), % at 10 µM | 2% of 2,300 active;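 active = duplicate-averaged calcium signal over 20% of the ionomycin maximum, relative to buffer baseline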;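 note: each well's signal is peak minus trough fluorescence divided by its pre-addition baseline; 0% = buffer wells and 100% = ionomycin wells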
YFP-HEK293 quench: iodide YFP quench changes in parental YFP-HEK293, counter-screen for TMEM16A inhibitor project, cell-based. 2,300 tested, under 10 active. shares compounds with TMEM16A inh. ionomycin. YFP ratio F(max-min)/F0 at 10 µM;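 active = yellow fluorescent protein signal ratio exceeding the buffer control mean by over 5 SD of those controls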;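 note: ratio is mean of duplicate wells from kinetic YFP trace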
ClC-1 rat inh: ClC-1 chloride channel inhibition, selectivity assay for TMEM16A inhibitor project, cell-based, voltage-dependent ClC-1 | shares compounds with TMEM16A inh | CHO ClC-1-YFP, iodide influx fluorescence quench; iodide control reads 0, buffer control 100 | ratio percent, % at 10 µM | 2,300 tested, under 10 active | AID 652236, 2013;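 active = duplicate-mean ratio percent above the mean of iodide-only control wells, which defines zero, plus 5 of their SD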;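 note: higher percent means stronger block of ClC-1 iodide influx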
Rh123 counter: fluorescence retest of MPTP screen hits in isolated mitochondria, single concentration. shares compounds with MPTP inh. membrane potential, Rhodamine 123 fluorescence. inhibition, % at 10 µM. 78% of 5,000 active. AID 624504, 2012; in the data active = inhibition above about 22%;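 note: 0% = DMSO vehicle and 100% = positive control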
An asterisk follows results filed as active.

What do the screens show for `Cn1c(=O)c(C(=O)c2ccccc2)nc2ccccc21`?
CRFBP-R2 agonist: 0; TMEM16A inh: inactive; TMEM16A act: inactive; MPTP inh: 0; GRIN3A LBD mod: 3; CRFBP-R2 block: 18

How did Cc1ccc(NC(=O)c2c(C(F)(F)F)nn(C)c2SCc2cccc(C(F)(F)F)c2)cc1C do in these assays?
CRFBP-R2 agonist: 0; TMEM16A inh: 100*; TMEM16A act: inactive; MPTP inh: 68*; GRIN3A LBD mod: -1; CRFBP-R2 block: -24; TMEM16A reconf: inactive; HEK293 Ca mobil: inactive; YFP-HEK293 quench: -0.98; ClC-1 rat inh: -8; Rh123 counter: 83*

Results for COc1ccc(NC(=S)NC(NC(=O)c2cccc(Cl)c2)C(Cl)(Cl)Cl)c([N+](=O)[O-])c1 (configuration not stated) ?
CRFBP-R2 agonist: 1; TMEM16A inh: 25*; TMEM16A act: inactive; MPTP inh: 92*; GRIN3A LBD mod: 13*; CRFBP-R2 block: -43; TMEM16A reconf: inactive; HEK293 Ca mobil: inactive; YFP-HEK293 quench: -1.2; ClC-1 rat inh: -12; Rh123 counter: 51*

Results for CC(C)C1Cc2c(sc3[nH]c(=S)n(Cc4ccccc4)c(=O)c23)CO1 (configuration not stated) ?
CRFBP-R2 agonist: -2; TMEM16A inh: 100*; TMEM16A act: inactive; MPTP inh: 81*; GRIN3A LBD mod: -1; CRFBP-R2 block: 23; TMEM16A reconf: inactive; HEK293 Ca mobil: inactive; YFP-HEK293 quench: -0.85; ClC-1 rat inh: -2; Rh123 counter: 26*

What do the screens show for `Cc1ccc(S(=O)(=O)N2CCN(c3ncnc4sccc34)CC2)cc1`?
CRFBP-R2 agonist: -1; TMEM16A inh: 25*; TMEM16A act: inactive; MPTP inh: 82*; GRIN3A LBD mod: -26; CRFBP-R2 block: -9; TMEM16A reconf: 17%*; HEK293 Ca mobil: inactive; YFP-HEK293 quench: -1.2; ClC-1 rat inh: -13; Rh123 counter: 85*

What do the screens show for `O=C(CCSCCC(=O)Nc1c(F)c(F)c(F)c(F)c1F)Nc1c(F)c(F)c(F)c(F)c1F`?
CRFBP-R2 agonist: -1; TMEM16A inh: inactive; TMEM16A act: inactive; MPTP inh: 6; GRIN3A LBD mod: -11; CRFBP-R2 block: 15

What do the screens show for `O=C(c1cc(COc2ccc3ncccc3c2)on1)N1CCCC1`?
CRFBP-R2 agonist: 3; TMEM16A inh: 25*; TMEM16A act: inactive; MPTP inh: 52*; GRIN3A LBD mod: 7; CRFBP-R2 block: -10; TMEM16A reconf: 26%*; HEK293 Ca mobil: inactive; YFP-HEK293 quench: -1.1; ClC-1 rat inh: -26; Rh123 counter: 70*

How did Cc1ccc2nc(C)c(CN3CCN(c4ccc([N+](=O)[O-])cc4Cl)CC3)n2c1 do in these assays?
TMEM16A inh: 25*; TMEM16A act: inactive; MPTP inh: 88*; TMEM16A reconf: 18%*; HEK293 Ca mobil: inactive; YFP-HEK293 quench: -0.9; ClC-1 rat inh: -14; Rh123 counter: 102*

How did O=C(NCCc1cn2ccccc2n1)c1cc(COc2ccc3ncccc3c2)on1 do in these assays?
CRFBP-R2 agonist: -1; TMEM16A inh: 100*; TMEM16A act: inactive; MPTP inh: 102*; GRIN3A LBD mod: -1; CRFBP-R2 block: -8; TMEM16A reconf: 19%*; HEK293 Ca mobil: inactive; YFP-HEK293 quench: -1.1; ClC-1 rat inh: -29; Rh123 counter: 92*

Results for Cn1c(-c2ccccc2)cc(=NNS(C)(=O)=O)c2cc(S(=O)(=O)O)ccc21 ?
CRFBP-R2 agonist: -5; MPTP inh: 0; CRFBP-R2 block: 10

Results for COc1ccc2c(c1)CC/C(=C/c1ccco1)C2=O ?
CRFBP-R2 agonist: 5; TMEM16A inh: inactive; TMEM16A act: inactive; MPTP inh: 9; GRIN3A LBD mod: 1; CRFBP-R2 block: 23; TMEM16A reconf: inactive; HEK293 Ca mobil: inactive; YFP-HEK293 quench: -1.1; ClC-1 rat inh: -5

What do the screens show for `Cc1c(C(=O)N2CCCCC2)oc2ccc(S(=O)(=O)N3CC(C)CC(C)C3)cc12` (configuration not stated)?
CRFBP-R2 agonist: -2; TMEM16A inh: 25*; TMEM16A act: inactive; MPTP inh: 83*; GRIN3A LBD mod: 8; CRFBP-R2 block: 24; TMEM16A reconf: 21%*; HEK293 Ca mobil: inactive; YFP-HEK293 quench: -0.96; ClC-1 rat inh: -2; Rh123 counter: 44*

How did O=C(C1CCC1)N1CCc2cc(S(=O)(=O)N3CCN(c4ccccn4)CC3)ccc21 do in these assays?
CRFBP-R2 agonist: -1; TMEM16A inh: inactive; TMEM16A act: inactive; MPTP inh: -2; GRIN3A LBD mod: 3; CRFBP-R2 block: 6; TMEM16A reconf: inactive; HEK293 Ca mobil: inactive; YFP-HEK293 quench: -1.2; ClC-1 rat inh: -4

How did Cc1nc2ccc(C(=O)NCCCN3CCCC3=O)cn2c1N(C)C(=O)CCc1ccccc1 do in these assays?
MPTP inh: 10

What do the screens show for `CCc1ccc(OCC(=O)NNC(=O)c2cnccn2)c(Br)c1`?
CRFBP-R2 agonist: -4; TMEM16A inh: inactive; TMEM16A act: inactive; MPTP inh: -1; GRIN3A LBD mod: 6; CRFBP-R2 block: -4

What do the screens show for `O=C(/C=C/c1cc(Br)ccc1F)OCC(=O)N1CCCC1`?
CRFBP-R2 agonist: -1; TMEM16A act: inactive; MPTP inh: 0; GRIN3A LBD mod: 1; CRFBP-R2 block: 11

High-throughput results: PubChem, several laboratories
